Measurements: PubChem BioAssay (NCATS)
Inconclusive results are not listed. Where a call stands in place of a potency, no number is given. Calls of active or inactive are those of the source. The call rests on the fitted dose curve; in most records, active means well fitted inhibition curve with a large enough effect; inconclusive means small, poorly fitted or top-dose-only effect; inactive means flat fitted curve, though single readings scatter.

Target: Aldehyde dehydrogenase, mitochondrial (Homo sapiens) (UniProt P05091)
Assay: qHTS for Inhibitors of the Aldehyde Dehydrogenase Family (ALDH2) Primary screen (AID 2061308); further: nearly all actives have a fitted effect of over 55% in size
Settings: ALDH2 enzyme inhibition qHTS, 1536-well; series mostly up to 56 µM

Compound | Potency
COc1ccc(-c2nc(-c3cccc(C(=O)O)c3)no2)cc1 | inactive
O=C(O)c1ccc(O)c2ncc(NCC3CCCN(CCc4ccccc4)C3)cc12 (stereo not given) | inactive
Cc1ccc(C2Nc3cccc4cccc(c34)N2)cc1 | inactive
FC(F)(F)c1ccccc1-c1nc(NCc2ccc(-c3cccc4ccccc34)cc2)c2ccccc2n1 | inactive
C=C1CC[C@@H]2[C@](C)(CO)[C@H](O[C@@H]3O[C@H](CO)[C@@H](O)[C@H](O)[C@H]3O)CC[C@@]2(C)[C@@H]1C/C=C1/C(=O)OC[C@H]1O | inactive
Fc1cc(Nc2nc(-c3ccncc3)nc3ccccc23)ccc1OC(F)(F)F | inactive
COc1ccc(OC)c(NC(=O)c2ccccc2OC(C)=O)c1 | inactive
COc1cccc(Cn2ncc3c4sc(B(O)O)cc4n(C)c3c2=O)c1 | inactive
Cc1cnc(-c2ccccc2C(F)(F)F)nc1NCc1ccc(-c2cccnc2)cc1 | inactive
COc1ccc(C(O[C@@H]2O[C@H](CO)[C@@H](O)[C@H](O)[C@H]2O)C(CO)Oc2ccc(/C=C/CO)cc2OC)cc1O (stereo not given in full) | inactive
Cc1ccc(-c2ccc(=O)n(CC(=O)NCc3ccccc3)n2)cc1 | inactive
Cc1ccnc(NC(=S)N2CCN(c3ccc(Br)cc3)CC2)c1 | inactive
O=C(O)c1ccc(Cc2c(-c3cccc(-c4ccccc4)c3)[nH]n(-c3nc(C(=O)O)cs3)c2=O)cc1 | inactive
CCCCN(C)C(=O)Cn1nc(-c2ccc(C(C)=O)cc2)ccc1=O | inactive
FC(F)(F)c1cc(-c2ccc(CNc3nc(-c4ccccc4C(F)(F)F)nc4ccsc34)cc2)ccn1 | inactive
